# Screening results from PubChem BioAssay.
# HIV RNase H inh-1: HIV-1 RT RNase H inhibitors, primary screen, biochemical, fluorescence; AID 565, 2006; inhibition, % at 10 µM; Gag-Pol polyprotein (Human immunodeficiency virus type 1 group M subtype B (isolate …; RT-RNase H RNA/DNA duplex cleavage; hit rate 1.9% among 65,000; in the data active = inhibition above about 50%
# HIV RNase H inh-2: HIV-1 RT RNase H inhibitors, retest, confirmation, biochemical; shares compounds with HIV RNase H inh-1; Recombinant RT RNase H, fluorescent RNA/DNA duplex cleavage; inhibition, % at 10 µM; hit rate 39% among 1,000; AID 651, 2007; in the data active = inhibition above about 48%; inconclusive = no clear call, values can overlap the other calls
# Numbers stand for hits; n = inactive; u = inconclusive. Only a selection was taken, and hits are over-represented in it overall.
SMILES,HIV RNase H inh-1,others
C=CCn1c(N)cc(=O)nc1SCC(=O)N1CCN(c2ccc(F)cc2)CC1,n,
COc1ccc(S(=O)(=O)N2Cc3ccccc3CC2C(=O)Nc2nccs2)cc1OC (centres undefined),n,
Cc1ccc(-n2c(N)c(C(=O)N3CCCCC3)sc2=S)cc1,95,HIV RNase H inh-2=75
Cc1cc(C)c2cc(C#N)c(SCC(=O)NCc3ccco3)nc2c1,72,HIV RNase H inh-2=n
Cc1ccc(Nc2nnc(SCC(=O)NCc3ccco3)s2)cc1,n,
CCOc1ccc(OCC)c(NC(=O)CCn2c(=O)oc3ccccc32)c1,n,
O=C(Nc1ccc(Nc2ccccc2)cc1)c1ccco1,n,
CC(C)c1nc(SCc2c(F)cccc2Cl)c2c(=O)n(C)c(=O)n(C)c2n1,n,
O=C(c1ccc(F)cc1)C1CCN(C(=O)N2CCOCC2)CC1,n,
CC1(C)CC(=O)CC(C)(C)N1OC(=O)c1ccncc1,n,
CCCCCCn1c(SCCCC)nc2c1c(=O)[nH]c(=O)n2C,n,
O=C(CS(=O)(=O)Cc1ccccc1)Nc1nc2c(s1)CCCC2,n,
O=C(NCCCN1CCN(c2ccccc2F)CC1)Nc1ccc(F)cc1,n,
Cc1nnc(NC(=O)CCCCCN2C(=O)C3C4C=CC(C4)C3C2=O)s1 (centres undefined),n,
CCC(C)N1CC23C=CC(O2)C(C(=O)OCc2ccccc2)C3C1=O (centres undefined),n,
COc1cc(N2CN=c3s/c(=C\c4ccccn4)c(=O)n3C2)cc(OC)c1OC,n,
O=C(c1ccc(F)cc1)C1CCN(C(=O)c2ccncc2)CC1,88,HIV RNase H inh-2=n
CCOC(=O)Cc1nnc(NC(=O)COc2ccc(C)cc2)s1,n,
COC(=O)c1ccc(OC)c(CSc2nnc(COc3ccc(OC)cc3)o2)c1,n,
CCOC(=O)CSc1nc2c(c(=O)[nH]c(=O)n2C)n1CCc1ccccc1,n,
O=C(Nc1ccccn1)C1CCN(S(=O)(=O)c2cccs2)CC1,n,
COc1ccccc1N(C)S(=O)(=O)c1ccc(C(=O)OCC(=O)NCc2ccco2)cc1,n,
Cn1c(=O)oc2cc(S(=O)(=O)NCCC(=O)N3CCc4ccccc43)ccc21,n,
CC(=O)c1ccc(C(=O)Nc2nnc(-c3ccc(Cl)cc3)o2)cc1,n,
COc1ccc(OC)c(NC(=O)c2cc(-c3ccc(C)cc3O)n[nH]2)c1,76,HIV RNase H inh-2=n
SMILES,HIV RNase H inh-1,others
CCOc1ccc2nc(NC(=O)c3ccc(S(=O)(=O)N4CCOCC4)cc3)sc2c1,n,
COc1ccccc1NC(=O)c1sc2nc(-c3ccco3)ccc2c1N,84,HIV RNase H inh-2=n
N#Cc1c(N)nc(SCC(=O)NC2CCCCC2)c(C#N)c1-c1ccc(Cl)cc1,82,HIV RNase H inh-2=59
COC(=O)c1cc(-c2ccc(OC)c(OC)c2)on1,n,
COc1ccccc1-n1c(=O)oc2ccc(Cl)cc2c1=O,n,
CCCC(=O)N1CCN(S(=O)(=O)c2cc(Cl)ccc2OC)CC1,n,
N#Cc1c(N2CCN(C(=O)c3ccco3)CC2)nc(-c2ccccc2)c2c1CCCC2,n,
Cc1c(/C(O)=C2/C(=O)C(=O)N(CCCN3CCOCC3)C2c2ccncc2)cnn1-c1ccccc1 (centres undefined),n,
O=C(CSc1nnc(-c2ccc(F)cc2)o1)Nc1ccc(S(=O)(=O)N2CCCC2)cc1,n,
CCc1nc2ccccc2n1CCC(C)C,n,
CCOC(=O)N1CCN(C(=O)c2nc3ccccc3s2)CC1,n,
COc1ccc(C2C3=C(CCCC3=O)Nc3nc4ccccc4n32)cc1OC (centres undefined),n,
Cc1cc(Nc2ccccc2N2CCOCC2)n2ncnc2n1,n,
CCOC(=O)C1CCN(C(=O)CNS(=O)(=O)c2cccs2)CC1,n,
CCSc1nnc(NC(=O)CSc2nc3c(c(=O)n2CCOC)SC(C)C3)s1 (centres undefined),n,
Cc1ccc2c(SCC(=O)NCc3ccco3)nc(-c3ccc(F)cc3)nc2c1,75,HIV RNase H inh-2=55
CCCCn1c(SCC(=O)OCC)nc2c1c(=O)[nH]c(=O)n2C,68,HIV RNase H inh-2=64
Cc1ccc(CSc2nnc(-c3ccccn3)n2C)cc1,n,
COc1ccccc1N1CCN(CCCNC(=O)Nc2ccccc2)CC1,n,
Cc1cccc(NC(=O)CSc2nnc(-c3ccc(S(=O)(=O)N4CCCC4)cc3)o2)c1,n,
Cc1ccccc1NC(=O)CN1C(=O)COc2ccc(Cl)cc21,n,
O=C(Nc1nnc(-c2ccccc2)o1)c1ccc(Cl)cc1,n,
Nn1c(SC/C=C/c2ccccc2)nnc1-c1ccccn1,n,
COc1ccc(CC(=O)Nc2nc3ccccc3s2)cc1S(=O)(=O)N1CCOCC1,n,
O=C(c1cc(S(=O)(=O)N2CCCCC2)ccc1F)N1CCCCC1,n,
SMILES,HIV RNase H inh-1,others
CN(C)c1ccc(C(=O)Nc2nnc(-c3ccc(Cl)cc3)o2)cc1,57,HIV RNase H inh-2=n
Cc1ccc(-n2c(N)c(C(=O)N3CCN(C)CC3)sc2=S)cc1,93,HIV RNase H inh-2=63
CCOc1ccc(C)cc1S(=O)(=O)n1ccc(C)n1,n,
O=C(Nc1ccccc1)c1ccc2nc(-c3ccco3)c(-c3ccco3)nc2c1,100,HIV RNase H inh-2=n
Cc1ccc(OCc2nnc(NC(=O)Cc3cccs3)s2)cc1,62,HIV RNase H inh-2=u
CCOC(=O)C1=C(C)N=C(/N=C/N(C)C)SC1c1ccccc1 (centres undefined),n,
COc1ccc(N2C(=O)CCC(C(=O)Nc3cccc(C)n3)C2c2ccc(OC)c(OC)c2)cc1 (centres undefined),n,
COc1ccc(C(=O)Nc2ccc(N3CCOCC3)cc2)cc1OC,n,
O=C(CSc1nc(N2CCCCC2)nc(N2CCCCC2)n1)NC1CCCCC1,n,
COCCN1C(=O)c2oc3ccccc3c(=O)c2C1c1ccc(O)c(OC)c1 (centres undefined),n,
CCOC(=O)CSc1cc(=O)n(C)c2cc(Cl)ccc12,n,
O=C(Cn1ncc2c1-c1ccccc1OC2)N1CCN(Cc2ccc3c(c2)OCO3)CC1,n,
O=C(CSc1ccc2c(c1)OCCO2)NCc1ccco1,n,
COc1ccc(-c2cc(C(=O)Nc3cc(OC)c(OC)c(OC)c3)no2)cc1OC,80,HIV RNase H inh-2=n
CC(C)C(NS(=O)(=O)c1ccc2c(c1)OCCO2)C(=O)NCCc1ccccn1 (centres undefined),n,
c1ccc(-c2nc3c4ccccc4nc(N4CCN(c5ccccn5)CC4)n3n2)cc1,n,
CCCNC(=O)c1cc(-c2ccco2)on1,n,
O=C(Nc1nnc(COc2ccccc2)s1)c1ccco1,n,
CCOc1cc(C2c3c(oc4cc(C)c(Cl)cc4c3=O)C(=O)N2Cc2ccco2)ccc1O (centres undefined),61,HIV RNase H inh-2=58
CCCn1c(N)c(Sc2ccc(Cl)cc2)c(=O)n(CCC)c1=O,n,
CCn1c(COc2ccc(C)cc2)nnc1SCC(=O)Nc1ccc2c(c1)OCCO2,n,
Cc1ccc(-c2nnc(N(C)C(=O)c3ccccn3)s2)cn1,n,
CN(C)c1ccc(CN(C)C2CCCCC2)cc1,n,
O=C(CSc1nc2cc(S(=O)(=O)N3CCOCC3)ccc2o1)NC1CCCc2ccccc21 (centres undefined),85,HIV RNase H inh-2=u
N#CC1=C(N)SC(N)=C(C#N)C1Cc1ccccc1,n,
